Source: PubChem (Broad Institute)
Shown are actives, neighbours in structure and some others; about 2.4% of the full set was active somewhere.
Pf Dd2 growth: inhibitors of Plasmodium falciparum Dd2 growth; activity change, % at 10 µM; AID 1159554; 94,000 tested, 2.3% active; P. falciparum Dd2 growth, SYBR Green, 72 h; hits give low values; in the data active = activity change below about -80%
C diff growth: blocks growth of Clostridium difficile. Clostridium difficile clinical isolate growth, OD600, 24 h; hits give low values. growth activity, negative = inhibition, % at 16 µg/mL (by protocol). 86,000 tested, 0.25% active;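 active = mean growth activity at or below -80% and every replicate also at or below -80%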;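 also: 0% = DMSO wells and -100% = levofloxacin 16 µg/mL wells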
The depositor's hits bear a star; / = no result given; ! = not active in a repeat.

SMILES	Pf Dd2 growth	C diff growth
O=C(C1CC1)N1CC2(C1)[C@@H](c1ccccc1)[C@@H](CO)N2Cc1ccccc1F	-43	-2
COc1ccc2c3c([nH]c2c1)[C@@H](CO)N(C(=O)c1ccc(F)cc1)CC31CCN(C)CC1	56	/
CO[C@H](CN(C)C(=O)c1cnccn1)[C@H](C)CN([C@@H](C)CO)S(=O)(=O)c1ccc(Cl)cc1	11	/
C[C@@H]1CN([C@@H](C)CO)C(=O)c2ccccc2-c2ccccc2CO[C@H]1CN(C)C(=O)[C@H](C)c1ccccc1	12	5
C[C@@H]1CN([C@H](C)CO)S(=O)(=O)c2ccc(-c3ccncc3)cc2O[C@@H]1CN(C)C(=O)C1CCC1	0	/
Cc1noc(C)c1S(=O)(=O)N(C)C[C@H]1OCCCC[C@@H](C)Oc2ccc(NC(=O)Nc3ccc(C(F)(F)F)cc3)cc2C(=O)N([C@H](C)CO)C[C@@H]1C	-53	5
C[C@@H]1CCCCO[C@@H](CN(C)S(=O)(=O)c2ccc(F)cc2)[C@@H](C)CN([C@@H](C)CO)C(=O)c2cc(NC(=O)Cc3ccccc3)ccc2O1	-74	/
Cc1noc(C)c1NC(=O)Nc1ccc2c(c1)C(=O)N([C@H](C)CO)C[C@@H](C)[C@H](CN(C)S(C)(=O)=O)OCCCC[C@@H](C)O2	17	-2
CS(=O)(=O)Nc1ccc2c(c1)[C@@H]1C[C@@H](CC(=O)N3CCCCC3)O[C@@H](CO)[C@@H]1O2	13	3
COc1ccc(C#Cc2ccc3c(c2)[C@H]2[C@H](CCN2C(=O)c2ccccn2)[C@H](CO)N3)cc1	-88*	50
C[C@H]1CN([C@@H](C)CO)C(=O)Cc2cc(NC(=O)Cc3cn(C)c4ccccc34)ccc2O[C@H]1CN(C)C(=O)Nc1cccc2ccccc12	-33	-2
CCCN(C)C[C@H]1Oc2ncc(C#Cc3ccc(OC)cc3)cc2C(=O)N([C@@H](C)CO)C[C@H]1C	-87*	3
C[C@@H]1CN([C@@H](C)CO)C(=O)c2cc(NC(=O)Nc3ccc4c(c3)OCO4)ccc2O[C@H]1CN(C)C(=O)NC1CCCCC1	-5	-1
C[C@@H]1CN([C@H](C)CO)C(=O)c2cc(NC(=O)C3CCCCC3)ccc2O[C@@H](C)CCCCO[C@@H]1CN(C)C(=O)C1CCCCC1	-65	0
C[C@H]1CCCCO[C@H](CN(C)Cc2ccc(C(F)(F)F)cc2)[C@@H](C)CN([C@@H](C)CO)C(=O)c2cc(NC(=O)c3ccccc3)ccc2O1	-42	19
C[C@@H]1CCCCO[C@@H](CN(C)S(=O)(=O)c2ccc(Cl)cc2)[C@@H](C)CN([C@@H](C)CO)C(=O)c2cc(NC(=O)Cc3ccccc3)ccc2O1	-78	2
C[C@@H]1CCCCO[C@@H](CN(C)S(=O)(=O)c2cn(C)cn2)[C@H](C)CN([C@H](C)CO)C(=O)c2cc(NC(=O)c3ccccc3)ccc2O1	-7	1
C[C@@H]1CCCCO[C@H](CN(C)C(=O)Nc2ccc(F)cc2)[C@@H](C)CN([C@@H](C)CO)C(=O)c2cc(NC(=O)C3CCCCC3)ccc2O1	-86*	8
O=C(C[C@@H]1CC[C@@H](NC(=O)NC2CCCCC2)[C@@H](CO)O1)NCc1ccc(Cl)cc1	-6	1
C[C@@H]1CCCCO[C@H](CN(C)Cc2ccc(C(=O)Nc3ccccc3N)cc2)[C@@H](C)CN([C@H](C)CO)C(=O)c2cc(NS(=O)(=O)c3ccc(Cl)cc3)ccc2O1	-82*	9
C[C@@H]1CCCCO[C@H](CN(C)Cc2ccccc2)[C@H](C)CN([C@@H](C)CO)C(=O)c2cc(NC(=O)Nc3ccc(F)cc3)ccc2O1	-84*	8
COc1cccc(NC(=O)N(C)C[C@@H]2Oc3cc(C#Cc4ccc(F)cc4)ccc3S(=O)(=O)N([C@@H](C)CO)C[C@H]2C)c1	-44	7
C/C=C/c1ccc([C@H]2[C@@H](CO)N(C(=O)CC)[C@@H]2CNCC2CCCCC2)cc1	-85*	-2
O=C(c1ccccn1)N1CC[C@H]2[C@H](CO)Nc3ccc(C#Cc4cccnc4)cc3[C@H]21	-20	3
CO[C@H]1CN(C)C(=O)c2ccc(NC(=O)Nc3ccc(C(F)(F)F)cc3)cc2OC[C@@H](C)NC[C@H]1C	-28	/
SMILES	Pf Dd2 growth	C diff growth
CCC(=O)Nc1ccc2c(c1)OC[C@@H](C)N(CCc1ccccc1)C[C@@H](C)[C@@H](OC)CN(C)C2=O	-7	/
N#C[C@H]1[C@@H](c2ccc(C3=CCCCC3)cc2)[C@H](CO)N1C(=O)NC1CCCC1	15	37
CCNC(=O)C[C@@H]1CC[C@@H]2[C@H](COC[C@H](O)CN2C(=O)Nc2ccc(C(F)(F)F)cc2)O1	-18	-97*!
O=S(=O)(N[C@H]1CC[C@H](CCn2cc(C3(O)CCCC3)nn2)O[C@H]1CO)c1ccc(F)cc1	-12	-2
COc1ccc(C#Cc2ccc3c(c2)[C@H]2[C@H](CCN2C(=O)c2ccccn2)[C@@H](CO)N3)cc1	-91*	37
CO[C@H]1CN(C)C(=O)c2ccc(NC(=O)Nc3ccc(C(F)(F)F)cc3)cc2OC[C@H](C)NC[C@@H]1C	-25	7
